# Data as given in PubChem BioAssay (NCI).
# This is part of a sample that, as a whole, favours compounds with a hit. Of some 83,000 tested, about 20% had one in any assay.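 Treatment: one concentration, 48 hours, 96-well format. Scoring: percent growth, with anything below 10 considered active.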 Values without a mark were called inactive. Activity calls are given as the source filed them.
# System: MDA-MB-231 breast
# Assay: NCI-60 one-dose screen, 48 h (100 = growth as untreated, 0 = no growth, -100 = all killed)
# Conditions: 10 µM unless noted
row,SMILES,growth
1,COc1cc(NC(=O)COc2ccccc2)c(C(N)=O)cc1OC,51.2%
2,COc1ccc(Nc2[nH]n(C3=Nc4ccccc4Sc4ccccc43)c(=O)c2C#N)cc1,51.2%
3,COc1c(Cl)ccc2c(-c3nc4cc(Cl)c(F)cc4s3)cc(=O)oc12,65%
4,Cn1c2ccc(Cl)cc2c2nn(C(=O)c3ccccc3)c(=O)nc21,106%
5,CC(=O)Nc1ccc(S(=O)(=O)N/N=C\c2ccc(Cl)c(Cl)c2)cc1,110%
6,COc1ccc(/C=C(\C#N)c2ccc(OC)cc2)cc1,72.8%
7,CCCCNNC(=O)c1ccc(Br)cc1,76.1%
8,CC(=O)c1cc(C)c(OC(=O)c2ccccc2)c(C)c1,94.6%
9,Clc1nc(-c2ccccn2)nc2sc3c(c12)CCCCCC3,117%
10,Cc1ccc(C(=O)Nc2ccccc2N)cc1,69.7%
11,Oc1ccccc1/C=N/Nc1nc2ccccc2s1,37.7%
12,COc1cccc(OC(=O)c2ccccc2)c1OC(=O)c1ccccc1,75.4%
13,COC(=O)c1ccc(C(=O)Nc2ccccc2N)cc1,67.3%
14,CCSc1nnc2c3cc(Br)ccc3n(C)c2n1,93.3%
15,N#CCCN1CCN(CCC#N)C1=S,99.6%
16,COC(=O)/C=C1/CCC2C3CCC4=CC(=O)C(Br)CC4(C)C3C(=O)CC12C (stereo unspecified),78%
17,NC(=O)c1cc(Cl)ccc1NC(=O)COc1ccccc1,77.4%
18,CN1CCN(CCCn2c3c(sc4ncccc43)c(=O)n3nnc(-c4ccccc4)c23)CC1,-83.5% (active)

# System: RXF 393 renal
# Assay: as above
# Conditions: 10 µM unless noted
row,SMILES,growth
1,O=C1C(Cl)=C(NCCCN2CCOCC2)C(=O)c2ccccc21,108%
2,COC(=O)c1cc(-c2ccc(C)cc2)n(C(=O)CSc2nc3sc(C(N)=O)c(C)c3c(=O)n2Cc2ccccc2)n1,106%
3,COc1cccc(OC)c1OC(=O)c1ccccc1,109%
4,Oc1ccc2ccccc2c1C1NN=C(c2ccccc2)S1 (stereo unspecified),67%
5,CCCCC/C=C\C/C=C/CCCCCCCCNC(=O)Nc1ccc([N+](=O)[O-])cc1,113%
6,Clc1ccc(Nc2ccnc(N3CCN(c4ccnc5cc(Cl)ccc45)CC3)n2)cc1,62.6%
7,Cc1ccc(S(=O)(=O)N(c2ccc(Cl)cc2)c2ccc(Br)cc2C(=O)O)cc1,100%
8,CCN1CCN(C(=S)SCC(=O)Nc2nc3ccc(OC)cc3s2)CC1,92.5%
9,Cn1c2ccccc2c2nn(Cc3ccccc3)c(=O)nc21,103%
10,Clc1ccc2c(N3CCN(c4ccnc(NC5CCCCC5)n4)CC3)ccnc2c1,57.6%
11,Cn1c2ccccc2c2nn(C(=O)c3ccccc3)c(=O)nc21,101%
12,COc1ccc(OC2=C(C#N)C(=N)N3c4ccccc4Sc4ccccc4C3N2)cc1 (stereo unspecified),78%
13,NC(=S)N/N=C1\c2ccccc2-c2c(F)c(F)c(F)c(F)c21,123%
14,NC(=O)c1cc(I)ccc1NC(=O)COc1ccc(Cl)cc1Cl,99.3%
15,CCC12CCC3c4ccc(O)cc4CCC3C1CC(O)C2O (stereo unspecified),98.6%
16,O=C1NC(=O)C(CSc2ccccc2)(c2ccccc2)N1 (stereo unspecified),103%
17,C=C(C)COC(=O)c1ccccc1C(=O)OCC1(C)CO1 (stereo unspecified),117%
18,COc1ccc(NC(=O)COc2ccccc2)c(C(N)=O)c1,2.95% (active)
19,NC(=O)c1cc(I)ccc1NC(=O)COc1ccccc1,8.03% (active)

row,SMILES,growth
1,O=C(Nc1ccccc1O)c1ccc(NS(=O)(=O)c2cccc3cccnc23)cc1,69.8%
2,CC(=O)OC[C@H](O)[C@@]1(O)CC[C@H]2[C@@H]3CCC4=CC(=O)CC[C@]4(C)[C@H]3[C@@H](O)C[C@@]21C,134%
3,COc1cc(NC(=O)COc2ccccc2)c(C(N)=O)cc1OC,6.01% (active)
4,COc1ccc(Nc2[nH]n(C3=Nc4ccccc4Sc4ccccc43)c(=O)c2C#N)cc1,59.3%
5,COc1c(Cl)ccc2c(-c3nc4cc(Cl)c(F)cc4s3)cc(=O)oc12,92.3%
6,Cn1c2ccc(Cl)cc2c2nn(C(=O)c3ccccc3)c(=O)nc21,98.9%
7,CC(=O)Nc1ccc(S(=O)(=O)N/N=C\c2ccc(Cl)c(Cl)c2)cc1,123%
8,COc1ccc(/C=C(\C#N)c2ccc(OC)cc2)cc1,65.3%
9,CCCCNNC(=O)c1ccc(Br)cc1,69.5%
10,CC(=O)c1cc(C)c(OC(=O)c2ccccc2)c(C)c1,98.9%
11,Cc1ccc(C(=O)Nc2ccccc2N)cc1,84.6%
12,Oc1ccccc1/C=N/Nc1nc2ccccc2s1,86.3%
13,COc1cccc(OC(=O)c2ccccc2)c1OC(=O)c1ccccc1,86.3%
14,COC(=O)c1ccc(C(=O)Nc2ccccc2N)cc1,86.8%
15,CCSc1nnc2c3cc(Br)ccc3n(C)c2n1,116%
16,N#CCCN1CCN(CCC#N)C1=S,124%
17,COC(=O)/C=C1/CCC2C3CCC4=CC(=O)C(Br)CC4(C)C3C(=O)CC12C (stereo unspecified),59.9%
18,NC(=O)c1cc(Cl)ccc1NC(=O)COc1ccccc1,55%
19,CN1CCN(CCCn2c3c(sc4ncccc43)c(=O)n3nnc(-c4ccccc4)c23)CC1,75.3%
